# An excerpt weighted towards active compounds, which were near 3.5% of everything screened.
# Pf apPOL inh: Pf-apPOL DNA polymerase inhibition; Recombinant Pf-apPOL, molecular beacon fluorescence, 1.5 h; inhibition, % at 10 µM; hit rate 0.25% among 210,000; AID 1794808
# mHTT-CaM PPI inh: inhibitors of human mutant huntingtin-calmodulin interaction | AID 1671202 | inhibition, % at 15 µM | P42858 | AlphaScreen His-mHTT/GST-CaM binding, luminescence | hit rate 3.6% among 190,000;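 further: 0% = both proteins with DMSO and 100% = one protein alone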
# * = called active by the depositor; i = inactive; · = not tested or not shown; ! = not confirmed by another sample. No stated cut-off is given here; in the data, active means inhibition above about 50%; inactive means the rest.
SMILES,Pf apPOL inh,mHTT-CaM PPI inh
Cc1ccccc1NC(=O)N1CCC(N2CCN(Cc3ccccc3)C2=O)CC1,-3.4,0.4
COc1cc(C=Nc2ccc(C)c(C)c2)ccc1O,2.9,19.0
COc1ccc(NC(=O)Cc2ccccc2[N+](=O)[O-])cc1OC,2.0,1.6
O=C(C1CN(C2CCOCC2)CC12CCOCC2)N1CCCC1 (stereo not given),1.9,1.3
CC1CCCCN1CCNC(=O)C1(S(=O)(=O)c2ccc(Cl)cc2)CC1 (stereo not given),1.9,4.0
Cc1nnc(N2C(=O)C(O)=C(C(=O)c3cccs3)C2c2ccc(Cl)c(Cl)c2)s1 (stereo not given),-4.1,92.0*
CN(C)C(=O)CCN1C(=O)CSC1c1ccc(F)cc1F (stereo not given),-4.4,0.9
CC(=O)Nc1nonc1N1C(=N)S/C(=C\c2ccc(-c3ccccc3F)o2)C1=O,-0.4,15.0
O=S(=O)(c1ccc2[nH]c3c(c2c1)CCCC3)N1CCCc2ccccc21,2.1,76.7*
N#CC1=C(N)Oc2cc(O)ccc2C1c1ccccc1Br (stereo not given),-9.5,11.0
CCN(CC)CCC(c1ccc(N(C)C)cc1)c1c(OC)cc(OC)c2c1OC(=O)CC2c1ccc(OC)cc1 (stereo not given),-8.7,98.0*
O=C(Cn1cnc2c(oc3ccccc32)c1=O)Nc1ccc(Br)cc1F,-2.6,10.4
COc1cc([N+](=O)[O-])cc(C=Nc2cc(C(C)(C)C)cc(Cl)c2O)c1O,-1.7,10.0
CCn1c(=N)c(C(=O)NC(C)c2ccccc2)cc2c(=O)n3cccc(C)c3nc21 (stereo not given),-5.9,0.0
Fc1ccc(Nc2nc(-c3ccc(Cl)cc3)cs2)cc1,-1.6,70.8*
COc1ccc2nc(C)cc(N)c2c1,-40.4,-1.0
O=C(Nc1cnc(N2CCCC2)nc1)c1ccccc1C(F)(F)F,3.2,0.1
COc1ccc(-c2csc(Nc3cccc(O)c3)n2)cc1OC,2.8,67.5*
O=C(NC1CCCCC1)C1CCCN(S(=O)(=O)N2CCCC2)C1 (stereo not given),-22.3,-3.0
Cc1cc(Br)c2c3c(c(N)c(=O)[nH]c13)-c1ccccc1C2=O,-1.7,29.0
CCc1ccc(-n2[nH]c3c(cnc4ccc(C(=O)N5CCCC5)cc43)c2=O)cc1,4.4,-4.3
Cn1c(C2CCN(C(=O)CC3CCCC3)C2)nc2cccnc21 (stereo not given),-4.2,2.0
COc1ccc(Br)cc1C1NC(C(=O)O)CS1 (stereo not given),-7.7,16.0
Cc1cc(O)c(C(c2cccnc2)c2c(O)cc(C)oc2=O)c(=O)o1,-0.1,2.8
CC(C)CCN1COc2ccc3c4c(oc3c2C1)C(=O)c1ccccc1C4=O,12.5,73.6*
SMILES,Pf apPOL inh,mHTT-CaM PPI inh
Fc1ccc(-c2csc(Nc3ccc(Br)cc3)n2)cc1,1.4,98.0*
CC(C)CC(=O)N(CC(N)=O)CC(N)=O,1.1,-4.3
CCOc1ccccc1NC(=O)N1CCC2(CC1)NC(=O)c1cccc(Cl)c1N2,-3.1,3.2
Cc1cccc(-c2nccc(C3CCCN(C(=O)C4CCCC4)C3)n2)c1 (stereo not given),-3.9,5.4
CNC(=O)COc1ccc(Nc2nnc(-c3ccc(C)cc3)c3ccccc23)cc1,-0.5,67.0*!
CCNc1nc(-c2ccccc2)cs1,-11.5,·
C=CCn1c(=N)c(C(=O)NCCN2CCOCC2)cc2c(=O)n3cccc(C)c3nc21,-5.5,0.0
COC(=O)c1ccc(NC(=O)CSc2nc(=O)[nH]c3c2CCC3)cc1,2.5,3.2
CCOc1cc(C=C2C(=O)c3ccccc3C2=O)cc(I)c1O,-9.4,58.0*
COc1cc(/C=C/c2nc(-c3ccccc3O)n(-c3ccccc3)n2)ccc1O,-7.6,88.0*
CCC(=O)N1CCc2sc(C(=O)N3CCN(c4cccc(Cl)c4)CC3)cc2C1,1.9,17.2
O=C(CN1C(=O)C(c2ccccc2)=NC12CCCCC2)Nc1ccccc1,-1.2,9.1
O=C(NCCc1ccccn1)c1csc(Cc2c(Cl)cccc2Cl)n1,-25.3,·
CSc1cccc(NC(=O)N2CC3CCCN3c3ccccc32)c1 (stereo not given),-2.1,80.6*
COc1ccccc1NC(=O)c1c(NCc2ccccn2)sc2c1CCCC2,-16.2,50.0*
Cc1nccn1CC(O)Cn1c2ccc(Cl)cc2c2cc(Cl)ccc21 (stereo not given),3.2,99.6*

# Compound activity from PubChem.
